Reference: PubChem BioAssay AID1117319 (Southern Research Institute, 2015)
The campaign covered roughly 260,000 compounds. About 1,500 (0.58%) were called active. Roughly 5% stayed inconclusive and do not appear here.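 The calls were made as follows: active = inhibition above a set limit at one or more doses, reproduced on every date tested; inconclusive = results disagree between test dates, or hit never tested in dose response; inactive = the rest.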 Only a sample is shown. Measured potencies and affinities stand elsewhere.

Molecular target: Virion infectivity factor (Human immunodeficiency virus type 1 group M subtype B (isolate BH10)) + Virion infectivity factor (Human immunodeficiency virus type 1 group M subtype B (isolate BRU/LAI)) + Virion infectivity factor (Human immunodeficiency virus type 1 group M subtype B (isolate PCV12)) + Virion infectivity factor (Human immunodeficiency virus type 1 group M subtype B (isolate HXB2)) + DNA dC->dU-editing enzyme APOBEC-3G (Homo sapiens) (UniProt P69720+P69721+P69722+P69723+Q9HC16)
Experiment: inhibitors of Vif binding to APOBEC3G peptide, primary screen, biochemical, TR-FRET, GST-Vif 1-94, biotin-A3G peptide, dose response retest (AID 1117319);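 also: Vif residues 1-94 fused to GST binding biotinylated APOBEC3G peptide 110-148; 0% = full assay without inhibitor and 100% = GST in place of GST-Vif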
Conditions: stronger effect = higher value

inhibition, inactive:
COc1ccc(/C=C2\S/C(=N/S(=O)(=O)c3cccs3)NC2=O)cc1 7.65%
CCCNC(=O)CN1C(=O)NC(CCc2ccccc2)C1=O (stereo unspecified) -6.24%
NC(=O)c1cc(S(=O)(=O)NCCCc2ccccc2)cs1 3.6%
COc1ccc(Nc2nc(C)cc(=O)[nH]2)c(OC)c1 10.4%
CCOC(=O)C1=C(N)OC2=C(C(=O)CCC2)C1c1cccs1 (stereo unspecified) 1.36%
COC(=O)C1=C(N)OC2=C(C(=O)CC(C)(C)C2)C1c1cccs1 (stereo unspecified) 12.5%
Oc1ccccc1/C=N/Nc1ccccc1 3.4%
Oc1ccccc1C=NNC(=S)NN=Cc1ccccc1O -0.1%
O=C(C(=NNc1ccccc1)c1ccccc1)c1ccccc1 -6.13%
COc1cc(/C=N/N=C(/C(=O)c2ccccc2)c2ccccc2)cc(OC)c1O 1.68%
O=C1C=CC(=O)N1CCCCCCCCCCN1C(=O)C=CC1=O -0.57%
O=S(=O)(NC1CCCC1)c1ccc(F)cc1F 21.1%
COc1ccc(C(=O)NC(C)c2nnc(SCC(=O)Nc3nc(C)cs3)n2C)cc1 (stereo unspecified) 5.71%
COc1cc(NS(=O)(=O)c2ccc(NC(=O)/C=C/c3ccc([N+](=O)[O-])cc3)cc2)ncn1 7.89%
CN1C(=O)CSC1=Nc1cccc(C(=O)O)c1 -5.13%
CN1C(=O)/C(=C/c2ccco2)SC1=Nc1ccc(N2CCOCC2)cc1 25%
CCCCn1c(N)c(N(CCC(C)C)C(=O)CSc2nnc(C)s2)c(=O)[nH]c1=O 2.42%
COc1ccc(N2CCN(c3ccc(C(N)=O)cc3[N+](=O)[O-])CC2)cc1 -3.87%
CC(=O)c1ccc(N2CCN(c3ccc(C(N)=O)cc3[N+](=O)[O-])CC2)cc1 15.8%
O=C(OCc1ccco1)c1cccnc1 -2.16%
Cc1ccc(Cc2c(-c3ccccc3)nc3cc(C)ccn23)cc1 -4.74%
CCC(=O)Nc1nnc(Sc2ccc(N(C)C)cc2)s1 2.99%
CCCC(=O)Nc1nnc(Sc2ccc(N(C)C)cc2)s1 2.88%
COCCSc1nnc(NC(=O)COC)s1 -0.26%
O=C1c2cccnc2C(Nc2cccc(F)c2)N1Cc1ccco1 (stereo unspecified) -1.27%
O=C1c2cccnc2C(Nc2ccccc2Br)N1Cc1ccco1 (stereo unspecified) 9.8%
Cc1cc(C(=O)COC(=O)c2ccc[nH]c2=O)c(C)n1C1CC1 13%
NC(=S)NNC(=O)c1cc(C(F)(F)F)cc(C(F)(F)F)c1 1.55%
Cc1ccc2[nH]cc(S(=O)(=O)c3ccc(C(C)C)cc3)c(=O)c2c1 -10.1%
CN(Cc1ccno1)C(=O)CC1C(=O)NCCN1CC(c1ccccc1)c1ccccc1 (stereo unspecified) -5.42%
Cc1ccc(NCN2C(=O)C3C4C=CC(C4)C3C2=O)cc1 (stereo unspecified) 6.77%
O=C1C2C3C=CC(C3)C2C(=O)N1CNc1ccccc1 (stereo unspecified) 2.49%
Cc1ccc(NC(=O)CSc2nc(C)c(C)c(C)n2)c([N+](=O)[O-])c1 -0.85%
CCOC(=O)C1=C(C)N=C(/N=C/N(C)C)SC1c1ccccc1 (stereo unspecified) 18.8%
O=C(O)CCc1ccc(-c2ccccc2)n1CC(=O)O 6.57%
COc1ccccc1NC(=O)Cn1c(CCC(=O)O)ccc1-c1ccccc1 -8.03%
O=S(=O)(Nc1ccc2c(c1)OCCO2)c1ccc2oc3ccccc3c2c1 -4.26%
Cc1ccc(C(=O)Nn2c(O)c(C=C3N=c4ccccc4=N3)sc2=S)cc1 0.29%
O=C(CCNC(=O)N1CC(=O)Nc2ccccc21)NCc1ccccc1Cl 2.33%
COCCN1CC(C(=O)NCc2ncccc2C)CCC1=O (stereo unspecified) 0.7%
O=c1oc2ccc([N+](=O)[O-])cc2c(N2CCOCC2)c1[N+](=O)[O-] -2.71%
COC(=O)Cc1cc(=O)n(-c2ccccc2)[nH]1 20.8%
COc1ccc(-c2cc(=O)n(-c3nc4ccccc4[nH]3)[nH]2)cc1 10.5%
COCCSc1nc2c(c(=O)[nH]c(=O)n2C)n1CCC(C)C 2.86%
Cc1ccc(N(CCO)C(=S)Nc2ccccc2)cc1 1.36%
O=C(c1cc(-c2ccccc2)nn1-c1ccccc1)N1CCN(S(=O)(=O)c2ccc(F)cc2)CC1 -4.9%
CCOC(=O)c1c(C)oc2c1c(C=NCCO)c(O)c1ccccc12 14.7%
CCOC(=O)c1c(C)oc2c1c(C=NCC1CCCO1)c(O)c1ccccc12 (stereo unspecified) 25.6%
CNS(=O)(=O)c1cccc(C(=O)OCC(=O)c2ccc3[nH]c(=O)[nH]c3c2)c1 4.94%
COc1ccccc1NC(=S)NC(NC(C)=O)C(Cl)(Cl)Cl (stereo unspecified) -2.68%
O=C(CCC(=O)N1CCN(c2ccccc2F)CC1)c1ccc(F)cc1 0.58%
Cc1cccn2c(=O)nc(SCC(=O)N3CCCCC3)nc12 -0.7%
Cc1cc(=O)n2nc(-c3ccc(C(F)(F)F)cc3)sc2n1 0.75%
CCN(CC)S(=O)(=O)c1ccc(/C=C/C(=O)Nc2ccccc2N2CCOCC2)cc1 28.5%
CCOc1ccc(/C=C/C(=O)Nc2ccc(N3CCOCC3)cc2)cc1 3.96%
CCNC(=O)COC(=O)c1ccc(S(=O)(=O)N2CCCCCC2)cc1 -4.99%
CC(C)Cc1cc(C(=O)N2CCC(N3CCC(C(=O)N4CCOCC4)CC3)CC2)n[nH]1 12.3%
CCCCN(C)C(=O)c1nc2ccccn2c1CN1CCN(c2ccccn2)CC1 -11.9%
COCCn1nnnc1C(c1cc2cc(C)ccc2[nH]c1=O)N1CCc2ccccc21 (stereo unspecified) 17%
Cc1cc(NC(=O)CSc2nnc(Cc3cccn3C)n2CCc2ccccc2)no1 24.2%
CC1(C)Cc2cccc(OCC(=O)OCc3nnc(-c4ccccc4)o3)c2O1 -2.78%
